Rows were chosen to be rich in hits. Some 3.2% of all compounds tested hit in one or more screens of this group.
ERa SRC1 inh: blocks coactivator binding to human estrogen receptor alpha | actives 1.7% (n = 86,000) | AID 629 | inhibition, % at 25.6 µM | P03372 | TR-FRET ER-alpha LBD / SRC-1 peptide, estradiol-bound; in the data active = inhibition above about 50%;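 note: 0% = receptor plus peptide control and 100% = peptide only without receptor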
Target sequence (P03372 whole entry, looked up, the tested form may be a part): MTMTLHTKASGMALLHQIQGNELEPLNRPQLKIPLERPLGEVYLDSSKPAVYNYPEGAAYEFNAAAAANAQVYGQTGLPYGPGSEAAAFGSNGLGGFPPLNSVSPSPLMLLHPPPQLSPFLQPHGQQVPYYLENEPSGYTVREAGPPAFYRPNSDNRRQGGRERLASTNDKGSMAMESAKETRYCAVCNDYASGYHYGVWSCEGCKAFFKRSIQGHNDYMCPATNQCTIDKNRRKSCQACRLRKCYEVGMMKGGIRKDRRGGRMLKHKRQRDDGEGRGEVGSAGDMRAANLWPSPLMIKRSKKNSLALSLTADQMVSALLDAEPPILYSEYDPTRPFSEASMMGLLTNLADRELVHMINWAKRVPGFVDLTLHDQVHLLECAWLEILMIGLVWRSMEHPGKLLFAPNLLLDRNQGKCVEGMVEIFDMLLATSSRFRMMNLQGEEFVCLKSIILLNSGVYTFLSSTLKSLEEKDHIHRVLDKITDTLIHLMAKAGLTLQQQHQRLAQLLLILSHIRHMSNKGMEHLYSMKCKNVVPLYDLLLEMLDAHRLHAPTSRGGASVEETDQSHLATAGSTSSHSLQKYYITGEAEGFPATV
ERa SRC1 pot: ER-alpha (human) coactivator binding potentiation | P03372 | TR-FRET ERalpha-LBD/SRC-Cy5 coactivator binding, 2 h; 100 = basal binding, no effect | coactivator binding (% of control), % at 25.6 µM | actives 1.3% (n = 86,000) | AID 639; in the data active = activity above about 200%;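 note: binding measured in presence of low estradiol as agonist stimulus; 0% = peptide alone without receptor and 100% = receptor with peptide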
FAK blocker: inhibitors of human focal adhesion kinase | AID 727 | Q05397 | biochemical FAK kinase activity assay | inhibition, %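 (tested at 7 µM)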 | actives 0.84% (n = 97,000); in the data active = inhibition above about 19%;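 note: 0% = DMSO and 100% = reference compound high control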
ERb coact inh: blocks coactivator binding to human estrogen receptor beta; inhibition, % at 25.6 µM; actives 1.3% (n = 86,000); TR-FRET ER-beta LBD / SRC1-Cy5 peptide binding; receptor agonist-loaded with 1 µM estradiol;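 active = compounds whose percent inhibition of the receptor-coactivator binding signal exceeds about 50% in the single-dose screen, limit read from the data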;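 note: 0% = receptor plus peptide wells without compound and 100% = peptide-only wells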
An asterisk follows results filed as active; . = no result shown; ! = not active in a repeat; [ ] = remark or other dose.

SMILES | ERa SRC1 inh | ERa SRC1 pot | FAK blocker | ERb coact inh
C=CCn1cnc2c(c1=O)c1nc3ccccc3nc1n2/N=C/c1cccc(OC)c1OC | 85*[fluorescence artefact?] | 66 | . | -1
C=CCn1c(SCc2csc(C)n2)nc2sc3c(c2c1=O)CCCC3 | 72*[fluorescence artefact?] | 100 | 1 | 6
COc1ccc(N2C(=O)c3ccc(NC(C)=O)cc3C2=O)cc1 | -9 | 107 | -4 | 6
COc1cc(C2=NOC(C(=O)NCc3ccc(F)cc3)C2)cc(OC)c1OC (configuration not stated) | . | . | -2 | .
CCC(=O)NCCn1c(C)cc2ccccc21 | -5 | 80 | -7 | -2
Nc1nonc1NC(=O)CSc1ncccc1C(=O)O | -2 | 101 | -7 | 64*
NC1=NC(c2ccc(Cl)cc2)n2c(nc3ccccc32)N1 (configuration not stated) | 26 | 43 | 0 | -4
C=CCNC(=O)C1CC(=O)N(c2ccc(Br)cc2)C1 (configuration not stated) | -4 | 100 | -3 | 95*[fluorescence artefact?]
CN(CCNC(=O)c1ccc(N2CCCC2=O)cc1)CCc1ccccc1 | 0 | 98 | -2 | -8
CCOC(=O)c1ccc(NC(=O)COc2ccc(-n3cnnn3)cc2)cc1 | 91*[fluorescence artefact?] | 14 | 10 | 82*[fluorescence artefact?]
CC(C)OC(=O)NCN1C(=O)C2C3C=CC(C3)C2C1=O (configuration not stated) | -12 | 138 | -1 | -2
CN(C)c1ccc(C(=S)NCc2ccco2)cc1 | 31 | 58 | 3 | 39
C=CCOc1ccc(C2C(C#N)=C(N)N(Nc3ccccc3)C3=C2C(=O)CCC3)cc1OC (configuration not stated) | . | . | -6 | .
O=C(Cn1cnc2c(cnn2-c2ccc(F)cc2)c1=O)NCC1CCCO1 (configuration not stated) | 1 | 200* | 1 | -5
CCOC(=O)c1c(C)oc2c1c1c(c3ccccc32)OCN(Cc2ccccn2)C1 | . | . | 11 | .
Cc1ccc(S(=O)(=O)N2CC(=NO)C2)cc1 | -3 | 103 | -7 | 7
COc1cc(NC(=O)C2CCCN(c3ncccn3)C2)cc(OC)c1 (configuration not stated) | 2 | 83 | 3 | 13
COc1ccc(Cl)cc1-c1nc(-c2ccc(Br)o2)no1 | 59*[fluorescence artefact?] | 277*[fluorescence artefact?] | -1 | 48
O=C(COC(=O)c1cc(-c2cccs2)nc2ccccc12)NCc1ccco1 | 65*[fluorescence artefact?] | 108 | 5 | 37
C=Cn1c(N2CCOCC2)nc2c1c(=O)[nH]c(=O)n2C | . | . | 4 | .
N=C1C(c2ccccc2)=C(O)C2CCc3ccccc3N12 (configuration not stated) | 58*[fluorescence artefact?] | 73 | . | 21
COc1cc(C(=O)Nc2cnc(NC(=O)C(C)C)cc2C)cc(OC)c1OC | -6 | 151 | -1 | 52*
COc1ccc(-c2c3c(nc4sc(C(=O)Nc5ccccc5)c(N)c24)CCC3)cc1 | 68*[fluorescence artefact?] | 185 | 0 | 24
C=CCNC(=O)C1=NOC(CNC(=O)c2c(-c3ccccc3Cl)noc2C)C1 (configuration not stated) | . | . | -2 | .
COc1ccc(C(=O)c2sc(Nc3ccccc3)c(C(=O)Nc3ccc(OC)c(OC)c3)c2N)cc1 | . | . | 0 | .
SMILES | ERa SRC1 inh | ERa SRC1 pot | FAK blocker | ERb coact inh
O=C(Nc1cccc(NC(=O)c2ccc(-c3ccc(Br)cc3)o2)c1)c1ccco1 | 71*[fluorescence artefact?] | 108 | 2 | 22
COC(=O)Cc1csc(N)n1 | -4 | 109 | 4 | 63*![fluorescence artefact?]
Cc1nc2ccccc2nc(C)c1=NO | -2 | 103 | 0 | -5
O=C(c1cc(-c2ccco2)on1)N1CCCc2ccccc21 | 66* | 95 | 9 | 52*
CCCCCNC(=O)c1c(N)n(/N=C/c2ccco2)c2nc3ccccc3nc12 | 48 | 134 | . | 41
CCOC(=O)c1cc2c(c(CSc3nc4ccccc4c(=O)n3Cc3ccco3)c1)OCOC2 | 9 | 337* | -1 | 37
COCC(=O)Nc1nnc(Cc2ccc(OC)cc2)s1 | 27 | 108 | 0 | 55*
O=C(COc1ncnc2ccc(Br)cc12)Nc1ccc(N2CCOCC2)cc1 | 7 | 101 | 0 | 15
Cc1ccc(-c2nnc(SCC(=O)Nc3ccccc3N3CCOCC3)o2)cc1 | -11 | 104 | 0 | -3
CCN(CC(=O)NC1CCCC1)S(=O)(=O)c1ccc(C)cc1 | 95*[fluorescence artefact?] | 120 | 2 | 1
CC(C)NC(=O)c1ccccc1NC(=O)CN(c1ccc2c(c1)OCO2)S(C)(=O)=O | 0 | 121 | 0 | 10
CCOC(=O)C1=C(C)NC(SCC(=O)Nc2nc(C)cs2)=C(C#N)C1c1cccs1 (configuration not stated) | -7 | 72 | 0 | -2
CCn1c2ccccc2c2nnc(SCC(=O)Nc3ccc4c(c3)OCO4)nc21 | 50* | 102 | 1 | 31
Cc1occc1C(=O)NCc1cccc(CNC(=O)c2ccoc2C)c1 | 65* | 131 | 5 | -8
O=C(NCc1ccco1)c1ccc(S(=O)(=O)N2CCOCC2)cc1 | 70*[fluorescence artefact?] | 37 | 11 | 56*[fluorescence artefact?]
O=C(O)c1ccc(NC(=O)C2(c3ccccc3)CCOCC2)cc1 | -22 | 109 | 1 | -23
Cc1ccc(S(=O)(=O)CCc2nc3ccccc3n2CCC#N)cc1 | -7 | 88 | -3 | -5
CCOC(=O)c1c(C)oc2c1c(C=NC1CCS(=O)(=O)C1)c(O)c1ccccc12 (configuration not stated) | 70* | 79 | -1 | 44
CC(=O)c1oc2ccccc2c1NC(=O)COC(=O)c1ccc(-n2nc(C)cc2C)cc1 | 75*[fluorescence artefact?] | 79 | . | 32
CCOc1ccccc1C(=O)Nc1cccc(-c2nnc(-c3ccccc3)o2)c1 | 39 | 317*[fluorescence artefact?] | 12 | 25
COc1ccc(OC)c(NC(=O)CC2C(=O)NCCN2C(=O)Nc2cccc(Cl)c2)c1 (configuration not stated) | -1 | 79 | -2 | -6
CCN(CC)CCNC(=O)c1cc(Cl)c(N)cc1OC | -9 | 109 | . | 56*
c1ccc(C2(Cn3ccc4ccccc43)OCCO2)cc1 | 99*[fluorescence artefact?] | 137 | -3 | -6
Brc1cccc(-c2nc(-c3ccncc3)no2)c1 | 2 | 84 | . | 6
N=c1sccn1CC(=O)Nc1ccccc1-c1ccccc1 | 5 | 119 | . | -3
SMILES | ERa SRC1 inh | ERa SRC1 pot | FAK blocker | ERb coact inh
CCCCCCCc1nc2c(=O)n(C)c3ccccc3c2o1 | 14 | 117 | 0 | 19
O=C(Nc1ccc(N2CCCCC2)cc1)c1cccnc1Cl | 0 | 88 | -1 | -3
CCc1nnc2n1N=C(c1ccc(-c3ccc(Cl)cc3Cl)o1)CS2 | 40 | 80 | -7 | 17
O=C1CN(C(=O)c2cccs2)c2ccccc2N1 | 2 | 966*[fluorescence artefact?] | 1 | 14
O=C(NC(Cc1ccc2c(c1)OCO2)C(=O)NC(Cc1ccccc1)C(=O)O)c1ccccc1 (configuration not stated) | -5 | 90 | 1 | -1
CCOC(=O)CN1C=C(c2ccc3ccccc3n2)C(C[N+](=O)[O-])c2ccccc21 (configuration not stated) | -2 | 90 | -1 | -5
CCOc1ccc(-c2cc(CCCC(=O)NCc3ccco3)no2)cc1 | -43 | 204* | . | -2
COc1ccc(-c2nc(SCC(=O)Nc3cc(C)on3)n[nH]2)cc1 | . | . | 3 | .
FC(F)(F)c1cccnc1N1CCN(c2ncnc3nc[nH]c23)CC1 | 56*[fluorescence artefact?] | 74 | . | -13
COC(=O)C1CCN(C(=O)Cc2ccc(Br)cc2)CC1 | 55*[fluorescence artefact?] | 50 | -4 | 66*[fluorescence artefact?]

High-throughput results (PubChem BioAssay)
